Compound activity deposited in PubChem by National Center for Advancing Translational Sciences (NCATS).
Most compounds without a hit are left out; they make up all but 11% or so of the library.
RORg inh: ROR gamma (mouse) transcription inhibition. 310,000 compounds, 5.4% hits. Drosophila S2 Gal4-RORgamma UAS-luciferase reporter, 20 h. P51450. Potency, µM (doses to about 53.6 µM), hits mostly inhibitors; note: nearly all actives have a fitted effect of over 60% in size
Target sequence (P51450 whole entry, looked up, the tested form may be a part): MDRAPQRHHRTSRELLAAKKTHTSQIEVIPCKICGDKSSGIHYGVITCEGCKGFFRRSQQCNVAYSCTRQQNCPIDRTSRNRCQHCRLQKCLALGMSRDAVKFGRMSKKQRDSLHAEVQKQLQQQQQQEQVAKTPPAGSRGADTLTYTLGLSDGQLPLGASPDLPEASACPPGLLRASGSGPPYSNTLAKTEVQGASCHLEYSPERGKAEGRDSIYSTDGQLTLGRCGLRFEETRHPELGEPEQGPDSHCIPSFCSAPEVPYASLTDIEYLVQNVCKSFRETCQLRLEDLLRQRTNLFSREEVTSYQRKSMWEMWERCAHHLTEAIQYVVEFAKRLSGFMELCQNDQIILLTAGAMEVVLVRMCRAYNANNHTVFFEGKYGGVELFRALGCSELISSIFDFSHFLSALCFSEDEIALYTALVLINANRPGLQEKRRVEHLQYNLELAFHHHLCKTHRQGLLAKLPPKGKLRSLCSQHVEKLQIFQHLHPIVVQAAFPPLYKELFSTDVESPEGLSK
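Stable Schneider cell line, Gal4 DNA-binding domain fused to ROR gamma, UAS-luciferase. Cmpd 1 hr RT → CuSO4 700 uM final → 20 hr RT → luciferase reagent 10 min → luminescence.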
Gal4-VP16 FLuc: counter-screen for ROR gamma inhibitors: Gal4-VP16 reporter. Drosophila S2 Gal4-VP16 UAS-luciferase, luminescence, 20 h. Potency, µM (doses to about 53.6 µM), usual class: inhibitors. 310,000 compounds, 3.5% hits. AID 2546;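 note: Gal4-VP16 expression switched on by copper sulfate through the metallothionein promoter; nearly all actives have a fitted effect of over 50% in size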
SW480 rereplic: inducers of DNA re-replication in SW480 colon cancer cells; 340,000 compounds, 1.8% hits; Potency, µM (doses to about 46.1 µM), most hits filed as activators; SW480 DNA re-replication, Hoechst DNA content imaging, 48 h; note: nearly all actives have a fitted effect of over 55% in size
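DNA re-replication was detected as more nuclei of elevated Hoechst intensity after 48 hr exposure to compound (23 nL pinned per well of 250 cells).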
IL-1B inflam inh: inflammasome signaling inhibition, IL-1 beta readout; 360,000 compounds, 4.7% hits; activity change, % at 57.5 µM; THP-1 LPS/ATP IL-1B secretion, AlphaLISA, 16 h; stronger effect = lower value; in the data active = activity change below about -50%; inconclusive = mostly about -30% to -49%
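THP-1 cells pretreated 1 hr with compounds (up to 57.5 uM final), then stimulated with LPS (250 ng/mL final) plus ATP (1.25 mM final); secreted IL-1B measured by AlphaLISA after 16 hr, decreased signal indicating inhibition.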
MCF10A rereplic: DNA re-replication induction in MCF 10a cells | MCF 10A DNA re-replication, Hoechst nuclear intensity, 48 h | Potency, µM (highest dose often 46.1 µM), usual class: activators | 350,000 compounds, 2.9% hits | AID 624296; note: nearly all actives have a fitted effect of over 50% in size
Large screens that a line does not name were inactive; ! = not active in a repeat. Unless noted, calls come from the whole dose curve; as a rule, active = well fitted curve in the direction sought with a large enough effect; inconclusive = small, poorly fitted or top-dose-only effect, or another doubt; inactive = no such curve, though single readings can be large; an effect the other way counts as inactive or inconclusive.

CC1(C)CC2CC(C)(CN2C(=S)NC(=O)c2ccccc2Cl)C1 (stereo not given)	RORg inh 1.3µM, Gal4-VP16 FLuc 1µM, MCF10A rereplic inconclusive
N/C(=N\OC(=O)c1ccccc1Cl)c1ccccn1	RORg inh 6.31µM, Gal4-VP16 FLuc 14.1µM
COc1ccccc1NC(=O)CN1CCC(c2nc3ccc(C)cc3[nH]2)CC1	none
COc1ccc(CC(Cc2ccc(OC)c(OC)c2)NC=O)cc1OC	none (no result: RORg inh, Gal4-VP16 FLuc, SW480 rereplic, MCF10A rereplic)
C=CCn1c(CCNC(=O)c2ccc(Cl)c(Cl)c2)nnc1SCCOc1ccc(OC)cc1	RORg inh inconclusive, Gal4-VP16 FLuc inconclusive, IL-1B inflam inh inconclusive, MCF10A rereplic 20.6µM
NC(=O)CC(NC(=O)c1cccc(Br)c1)c1ccc(NC2CCCCCCCCCCC2)c([N+](=O)[O-])c1 (stereo not given)	none
CC(C)C[C@H]1CN([C@@H](Cc2ccc(O)cc2)CN2CCC[C@H]2CN2C(=O)C(=O)NC[C@@H]2Cc2ccccc2)C(=O)C(=O)N1CC1CCCCCC1	IL-1B inflam inh -82 (no result: RORg inh, Gal4-VP16 FLuc, SW480 rereplic, MCF10A rereplic)
O=C(C=Cc1ccccc1)CC(c1ccccc1)N1CCOCC1 (stereo not given)	SW480 rereplic 3.7µM, IL-1B inflam inh -98, MCF10A rereplic 3.7µM (no result: RORg inh, Gal4-VP16 FLuc)
CNc1nc(NCC2CCCCC2)c2sccc2n1	none (no result: RORg inh, Gal4-VP16 FLuc, SW480 rereplic, MCF10A rereplic)
O=[N+]([O-])c1cc(Cl)ccc1Sc1ccccn1	none
COc1cc(/C=C/c2cccc[n+]2C)ccc1OCC(=O)Nc1ccccc1	none
CCOc1ccc(N2C(=O)CC(SCCN)C2=O)cc1 (stereo not given)	RORg inh inconclusive, Gal4-VP16 FLuc inconclusive, IL-1B inflam inh inconclusive
Cc1ccc(N)cc1NC(=O)CN1CCOCC1	none
COc1cc(OC)c(C(=O)/C=C/c2ccc(OCc3ccccc3)c(OC)c2)c(OC)c1	RORg inh inconclusive, SW480 rereplic inconclusive, IL-1B inflam inh -90
COc1cccc(CC(CC(=O)O)C(=O)Nc2cc(C)ccc2C)c1 (stereo not given)	none
Cc1ccc(-n2[nH]c(C)c(/C=N/n3c(C)nc4ccccc4c3=O)c2=O)cc1	RORg inh 18µM, Gal4-VP16 FLuc inconclusive, SW480 rereplic inconclusive, MCF10A rereplic 4.6µM
OCC1(CCOc2ccccc2)CCN(Cc2ccc(OC(F)F)cc2)CC1	IL-1B inflam inh -91, MCF10A rereplic inconclusive
COc1ccc(-c2cc(C(=O)Nc3nc4ccccc4s3)c3ccccc3n2)cc1OC	SW480 rereplic inconclusive, MCF10A rereplic 2.91µM
CN(c1cccc(NC(=O)c2ccc(Cl)c(S(=O)(=O)Nc3ccccc3)c2)c1)S(C)(=O)=O	none
Cc1ccc(NC(=S)NC(=O)Cc2ccccc2)c(O)c1	RORg inh 20µM, Gal4-VP16 FLuc inconclusive
O=C(Nc1cc(Cl)ccc1-n1cncn1)c1ccc([N+](=O)[O-])s1	Gal4-VP16 FLuc inconclusive, SW480 rereplic 23µM, MCF10A rereplic 21µM
O=C(CSc1nc2nn(-c3ccccc3)c(=O)c-2c2n1CCCCC2)NCCCc1ccccc1	IL-1B inflam inh -60
CCOC(=O)c1ccc(NC(=S)N(CCCN2CCCC2)Cc2cccs2)cc1	MCF10A rereplic inconclusive
COc1ccccc1NC(=S)N(C(C)C)C(C)c1ccccn1 (stereo not given)	RORg inh 13µM
C=CCn1c(=O)c(C(=O)NCCc2ccccc2)c(O)c2ccccc21	RORg inh 14µM, Gal4-VP16 FLuc inconclusive
O=C(Nc1ccccc1-c1ccccc1)NC1CC2CCCC(C1)N2Cc1ccc(F)cc1 (stereo not given)	SW480 rereplic inconclusive, IL-1B inflam inh -61, MCF10A rereplic inconclusive
Cc1nc2ccc(S(=O)(=O)Nc3cc(-c4nc5cccnc5s4)ccc3C)cc2s1	SW480 rereplic 23.1µM, MCF10A rereplic 0.82µM
O=C(COc1cccc(-n2cnnn2)c1)Nc1ccc([N+](=O)[O-])cc1	none
Cc1cc(NC(=O)c2ccc([N+](=O)[O-])cc2)no1	Gal4-VP16 FLuc inconclusive
O=C1Nc2ccccc2-n2nnnc2C1N1CCN(C(=O)c2ccco2)CC1 (stereo not given)	none (no result: RORg inh, Gal4-VP16 FLuc, SW480 rereplic, MCF10A rereplic)
O=C(CCN1CCN(S(=O)(=O)c2cccc([N+](=O)[O-])c2)CC1)Nc1ccccc1F	none
CCC(C)Nc1nc(CN2CCOCC2)nc2sc3c(c12)CCC3 (stereo not given)	RORg inh 11µM, Gal4-VP16 FLuc inconclusive
CCOc1ccc(NS(=O)(=O)c2ccc3[nH]c(=O)[nH]c3c2)cc1	Gal4-VP16 FLuc inconclusive
COc1ccccc1-n1c(-c2ccccc2)c[n+]2c1CCc1ccccc1-2	RORg inh inconclusive, Gal4-VP16 FLuc 8.9µM, IL-1B inflam inh -99!
OC(c1cccc(CN2CCCCC2)c1)c1ncc(-c2cccc3ccccc23)[nH]1 (stereo not given)	none (no result: RORg inh, Gal4-VP16 FLuc, SW480 rereplic, MCF10A rereplic)
Cc1ccc(OCC(=O)Oc2cccc(C)c2)cc1	none (no result: RORg inh, Gal4-VP16 FLuc)
CCC(C(=O)NCCCc1ccccc1)n1nc(C)c2c(C)n(-c3ccccc3)nc2c1=O (stereo not given)	none
CNC(=O)c1ccsc1NC(=O)CS(=O)(=O)c1ccc(F)cc1	none (no result: RORg inh, Gal4-VP16 FLuc, SW480 rereplic, MCF10A rereplic)
C=CCN(CC=C)S(=O)(=O)c1ccc(NC(=S)NC(=O)Cc2ccc(OC)cc2)cc1	RORg inh 7.1µM, Gal4-VP16 FLuc inconclusive
CC(=O)c1c(N2CCN(Cc3ccccc3)CC2)[nH]c(-c2ccccc2)nc1=S	RORg inh 14.1µM, Gal4-VP16 FLuc inconclusive
Cc1nc(NC(C)c2ccccc2)sc1C(=O)Nc1ccccc1 (stereo not given)	SW480 rereplic inconclusive, IL-1B inflam inh -52
COc1cc2ccccc2cc1C(=O)Nc1sc2c(c1C(N)=O)CCN(C(C)C)C2	RORg inh 13µM, Gal4-VP16 FLuc 18µM (no result: SW480 rereplic, IL-1B inflam inh, MCF10A rereplic)
COc1ccccc1C(=O)Nc1cc(Cl)ccc1-n1cncn1	RORg inh 11µM
Nc1c(C(=O)NC2CCCC2)c2nc3ccccc3nc2n1/N=C/c1cccnc1	SW480 rereplic inconclusive, MCF10A rereplic 4.1µM (no result: RORg inh, Gal4-VP16 FLuc)
O=C(c1cc(COc2ccc3ncccc3c2)on1)N1CCCC1	RORg inh inconclusive, Gal4-VP16 FLuc 12.6µM
Cc1ccc(C2=NN(C(=O)c3cccs3)C(c3ccccc3O)C2)cc1 (stereo not given)	SW480 rereplic inconclusive, MCF10A rereplic 20.6µM
Clc1ccc(C2=Nn3c(Cn4nnc5ccccc54)nnc3SC2)cc1	RORg inh inconclusive, IL-1B inflam inh -53
O=C(Nc1nnc(-c2ccccc2)s1)c1ccc(F)cc1	none
CCCNC(=O)c1ccc(COc2ccc(CCC)cc2OC)o1	RORg inh inconclusive, IL-1B inflam inh inconclusive
O=C(Nc1nnc2n1CCS2)c1ccc(Br)o1	RORg inh 3.55µM, Gal4-VP16 FLuc 7.08µM
O=C(/C=C/c1cccs1)c1ccco1	none (no result: RORg inh, Gal4-VP16 FLuc)
COC(=O)c1ccc(COc2cccn3c(N(C)C(=O)CCC4CCCC4)c(C)nc23)cc1	none (no result: RORg inh, Gal4-VP16 FLuc, SW480 rereplic, MCF10A rereplic)
Cc1ccc(C)c(NC(=O)CC2Oc3ccccc3NC2=O)c1 (stereo not given)	SW480 rereplic inconclusive
Cc1nc(NC(=O)/C=C/c2ccccc2)sc1C(=O)NCCO	none
